A number with no mark means an inactive call. Active and inactive are the calls of the source. Calls follow the shape of the full dose curve.
Biological target: Acetylcholinesterase (Homo sapiens) (UniProt P22303)
Test: Acetylcholinesterase (AChE) small molecule antagonists: enzyme-based qHTS assay with human liver microsomes (AID 1347399); also: nearly all actives have a fitted effect of over 60% in size
Conditions: Potency: qHTS inhibition; outcome: qHTS inhibition; series mostly up to 115 µM; activity change, negative = inhibition: at the top concentration
Outline: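 Recombinant human AChE (50 mU/mL in the enzyme mix) and human liver microsomes (0.25 mg/mL final) were preincubated with compound and NADPH (0.25 mg/mL final) for 30 min at 37 C. Acetylthiocholine/DTNB was then added; thiocholine was read colorimetrically after 10 min at room temperature.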
% is scaled to controls: 0 for no effect and ±100 for the full control effect.

Sequence of Acetylcholinesterase (Homo sapiens) (P22303 whole entry, looked up): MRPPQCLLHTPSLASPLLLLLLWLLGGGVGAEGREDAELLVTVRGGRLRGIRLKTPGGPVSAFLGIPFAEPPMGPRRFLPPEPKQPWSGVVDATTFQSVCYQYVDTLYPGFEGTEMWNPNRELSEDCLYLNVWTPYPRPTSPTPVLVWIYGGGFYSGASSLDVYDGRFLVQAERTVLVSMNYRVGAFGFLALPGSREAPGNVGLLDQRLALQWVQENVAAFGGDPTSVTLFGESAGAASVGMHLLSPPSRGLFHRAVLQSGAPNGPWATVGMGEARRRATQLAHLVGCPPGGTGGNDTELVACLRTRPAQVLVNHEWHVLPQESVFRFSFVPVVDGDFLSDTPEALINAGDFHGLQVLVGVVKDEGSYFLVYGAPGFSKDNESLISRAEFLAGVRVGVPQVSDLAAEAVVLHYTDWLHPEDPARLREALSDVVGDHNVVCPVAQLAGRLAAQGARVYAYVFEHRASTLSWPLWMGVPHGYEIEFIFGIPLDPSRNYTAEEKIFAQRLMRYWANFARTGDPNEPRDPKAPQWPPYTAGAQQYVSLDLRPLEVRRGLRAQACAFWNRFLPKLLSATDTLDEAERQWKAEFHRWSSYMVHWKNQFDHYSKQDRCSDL

Compared with `CC(=O)Nc1c(I)cc(I)c(C(=O)O)c1I`, `CCC(C(=O)O)c1ccc(N2Cc3ccccc3C2=O)cc1` (centres undefined) is higher in “activity change, negative = inhibition” value: 0.253% [at 53 µM] for the first, 0.583% [at 53 µM] for the second.

First: CC(=O)Oc1ccc(C2(c3ccc(OC(C)=O)cc3)C(=O)Nc3ccccc32)cc1
Second: Cc1c(Cn2ccnc2)c2ccccc2n1CCC(=O)O
The “activity change, negative = inhibition” value of the first is higher: 0.59% [at 53 µM] for the first, -0.737% [at 53 µM] for the second.

In the case of `C[C@]12CC[C@@H]3c4ccc(O)cc4CC[C@H]3[C@@H]1C[C@@H](O)[C@@H]2O`, the Potency is reported as “inactive”.
In the case of `COc1ccc([C@@H]2CC(=O)c3c(O)cc(O[C@@H]4O[C@H](CO[C@@H]5O[C@@H](C)[C@H](O)[C@@H](O)[C@H]5O)[C@@H](O)[C@H](O)[C@H]4O)cc3O2)cc1OC`, the Potency is reported as “inactive”.
With `CC1=CC(=O)c2ccccc2C1=O` the Potency was “inactive”.

Going from `CCCCCCCCS(=O)(=O)O` to `CCCCCCCCSCCO`, the “activity change, negative = inhibition” value falls from -0.153% to -1.07%.

Compared with `COC(=O)/C=C(\C)CCC=C(C)C`, `C=CC(=O)CCCCC` is higher in “activity change, negative = inhibition” value: -0.448% for the first, 0.224% for the second.

Compared with `CNC(=O)Nc1ccc(Cl)c(Cl)c1`, `Cc1ncsc1CCO` is lower in “activity change, negative = inhibition” value: -0.162% for the first, -1.22% for the second.

With `CCCCN(CCCC)CCCCCCN(CCCC)CCCC` the “activity change, negative = inhibition” value was -0.147%.

From PubChem BioAssay (Tox21)
